These substances were tested against Histone H2B type 1-L (UniProt Q99880) (assay: cross-link between two proteins; cross-linking mass spectrometry).

Listed as a hit, yes:
Small ribosomal subunit protein eS8, P62241
Large ribosomal subunit protein eL6, Q02878
Large ribosomal subunit protein uL18, P46777

Source: publication PMC12701074
